# Several values for one entry are separate records, joined by “and”; a condition that tells them apart may be missing. Equal values may be shown once. Results filed as inconclusive are left out. A call without a number means that no potency is given here. Where a structure was tested more than once in an assay, its records may differ in their call. Activity calls are given as the source filed them. Unless noted, calls follow the shape of the dose curve; as a rule, active = well fitted curve in the direction sought with a large enough effect; inconclusive = small, poorly fitted or top-dose-only effect, or another doubt; inactive = no such curve, though single readings can be large; an effect the other way counts as inactive or inconclusive.
# Target: Cytochrome P450 3A4 (Homo sapiens) (UniProt P08684)
# Sequence (P08684 whole entry, looked up): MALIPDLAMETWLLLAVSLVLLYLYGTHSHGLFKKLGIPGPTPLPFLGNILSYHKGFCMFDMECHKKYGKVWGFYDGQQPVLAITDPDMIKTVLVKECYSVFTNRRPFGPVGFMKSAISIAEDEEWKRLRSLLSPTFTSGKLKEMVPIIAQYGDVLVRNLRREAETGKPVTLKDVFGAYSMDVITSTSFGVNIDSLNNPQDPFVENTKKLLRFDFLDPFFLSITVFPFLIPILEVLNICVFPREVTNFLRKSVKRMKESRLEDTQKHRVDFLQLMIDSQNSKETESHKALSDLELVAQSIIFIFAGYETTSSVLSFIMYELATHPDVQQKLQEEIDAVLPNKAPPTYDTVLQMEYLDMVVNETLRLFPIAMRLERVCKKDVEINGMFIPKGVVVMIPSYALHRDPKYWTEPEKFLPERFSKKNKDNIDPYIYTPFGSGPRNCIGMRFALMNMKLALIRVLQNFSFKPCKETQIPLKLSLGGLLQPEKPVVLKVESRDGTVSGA
# Assay: Cytochrome P450 family 3 subfamily A member 4 (CYP3A4) small molecule antagonists: luciferase qHTS assay (AID 1645841; active = well fitted curve in the direction sought with a large enough effect in the repeat runs; an effect the other way counts as inactive or inconclusive; also: nearly all actives have a fitted effect of over 45% in size)
# Conditions: P450-Glo CYP3A4 enzyme assay, luciferin luminescence; series mostly up to 57.4 µM
# Summary of the method: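 P450-Glo CYP3A4 enzyme with proluciferin substrate was preincubated with DMSO-dissolved compounds for 10 min at room temperature. NADPH regeneration solution started a 1 h reaction. Detection reagent stopped it, and luminescence was read after 20 min.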
row,SMILES,outcome
1,O=C(O)c1cn(-c2ccc(F)cc2)c2cc(N3CCNCC3)c(F)cc2c1=O,inactive
2,Cc1ccc(C)c(OCCCC(C)(C)C(=O)O)c1,inactive
3,CCC[C@@H]1C[C@@H](C(=O)N[C@@H]([C@H]2O[C@H](SC)[C@H](O)[C@@H](O)[C@H]2O)[C@@H](C)O)N(C)C1,inactive
4,CN(C)c1ccc(O)c2c1C[C@H]1C[C@H]3[C@H](N(C)C)C(=O)C(C(N)=O)=C(O)[C@@]3(O)C(=O)C1=C2O,inactive
5,O=C(OC1C[C@H]2CC[C@@H](C1)[N+]21CCCC1)C(O)(c1ccccc1)c1ccccc1 (stereo partly drawn),inactive
6,COc1cc(Nc2c(C#N)cnc3cc(OCCCN4CCN(C)CC4)c(OC)cc23)c(Cl)cc1Cl,inactive

# Target: Cytochrome P450 2C9 (Homo sapiens) (UniProt P11712)
# Sequence (P11712 whole entry, looked up): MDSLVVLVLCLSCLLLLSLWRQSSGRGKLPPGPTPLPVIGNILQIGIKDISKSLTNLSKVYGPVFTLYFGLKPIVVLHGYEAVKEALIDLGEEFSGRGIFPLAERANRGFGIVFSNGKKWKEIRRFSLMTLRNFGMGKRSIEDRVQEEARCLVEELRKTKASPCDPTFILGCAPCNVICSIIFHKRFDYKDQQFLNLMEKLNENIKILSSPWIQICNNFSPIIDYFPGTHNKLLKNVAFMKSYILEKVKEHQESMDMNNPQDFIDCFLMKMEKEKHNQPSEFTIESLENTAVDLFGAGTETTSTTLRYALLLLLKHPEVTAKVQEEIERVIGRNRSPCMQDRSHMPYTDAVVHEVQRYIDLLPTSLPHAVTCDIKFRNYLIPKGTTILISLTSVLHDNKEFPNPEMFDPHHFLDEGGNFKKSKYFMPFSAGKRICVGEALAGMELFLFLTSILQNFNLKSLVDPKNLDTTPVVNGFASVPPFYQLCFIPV
# Assay: Cytochrome P450 family 2 subfamily C member 9 (CYP2C9) small molecule antagonists: luciferase biochemical (cell-free) qHTS assay (AID 1645842; active = well fitted curve in the direction sought with a large enough effect in the repeat runs; an effect the other way counts as inactive or inconclusive; also: nearly all actives have a fitted effect of over 55% in size; also: potency is read from the fitted curve at half-maximal effect)
# Conditions: P450-Glo CYP2C9 enzyme assay, luciferin luminescence; series mostly up to 57.4 µM
# Summary of the method: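 Luminescence, after 20 min with luciferin detection reagent, reflected CYP2C9 turnover during a 1 h NADPH-driven reaction at 37C. Enzyme-substrate mix contained 0.4% bovine serum albumin and was preincubated with compound 10 min at room temperature.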
row,SMILES,Potency
1,O=C(O)c1cc(=O)c2c(OCC(O)COc3cccc4oc(C(=O)O)cc(=O)c34)cccc2o1,inactive
2,O=C(O)c1cn(-c2ccc(F)cc2)c2cc(N3CCNCC3)c(F)cc2c1=O,inactive
3,Cc1cccc(C)c1OCC(=O)N[C@@H](Cc1ccccc1)[C@@H](O)C[C@H](Cc1ccccc1)NC(=O)[C@H](C(C)C)N1CCCNC1=O,17.4 µM (active)
4,CN1CCC(=C2c3ccccc3CCc3sccc32)CC1,inactive
5,CC1=C(C(=O)O)N2C(=O)[C@@H](NC(=O)[C@H](N)C3=CCC=CC3)[C@H]2SC1,inactive
6,CCCOc1ccc2nc(NC(=O)OC)[nH]c2c1,inactive
7,CC1(C)NC(=O)N(c2ccc([N+](=O)[O-])c(C(F)(F)F)c2)C1=O,7.76 µM (active) and 6.01 µM (active)
8,C=CCc1cc(OC)c(O)c(C(=O)NCCO)c1,inactive
9,c1cnc2cc3c(cc2n1)C1CNCC3C1,inactive
10,CCC[C@@H]1C[C@@H](C(=O)N[C@@H]([C@H]2O[C@H](SC)[C@H](O)[C@@H](O)[C@H]2O)[C@@H](C)O)N(C)C1,inactive
11,CN(C)c1ccc(O)c2c1C[C@H]1C[C@H]3[C@H](N(C)C)C(=O)C(C(N)=O)=C(O)[C@@]3(O)C(=O)C1=C2O,inactive
12,NNc1nncc2ccccc12,inactive
13,NC(=O)Cc1cccc(C(=O)c2ccccc2)c1N,inactive
14,CC(=O)Nc1ccc(O)cc1,inactive
15,COCCCOc1ccnc(CS(=O)c2nc3ccccc3[nH]2)c1C (stereo not drawn),inactive and 15.1 µM (active)
16,CCN(CC)C(=S)SSC(=S)N(CC)CC,7.7 µM (active) and 7.76 µM (active)
17,O=C(O)c1cccc(-c2noc(-c3ccccc3F)n2)c1,1.55 µM (active)
18,Cc1cc(=O)oc2cc(O)ccc12,inactive
19,S=c1nc[nH]c2nc[nH]c12,19.5 µM (active)
20,O=C(OC1C[C@H]2CC[C@@H](C1)[N+]21CCCC1)C(O)(c1ccccc1)c1ccccc1 (stereo partly drawn),inactive
21,CN1C(C(=O)Nc2ccccn2)=C(O)c2sccc2S1(=O)=O,12.3 µM (active)
22,COc1cc(Nc2c(C#N)cnc3cc(OCCCN4CCN(C)CC4)c(OC)cc23)c(Cl)cc1Cl,inactive

# Target: Papain (Carica papaya) (UniProt P00784)
# Sequence (P00784 whole entry, looked up): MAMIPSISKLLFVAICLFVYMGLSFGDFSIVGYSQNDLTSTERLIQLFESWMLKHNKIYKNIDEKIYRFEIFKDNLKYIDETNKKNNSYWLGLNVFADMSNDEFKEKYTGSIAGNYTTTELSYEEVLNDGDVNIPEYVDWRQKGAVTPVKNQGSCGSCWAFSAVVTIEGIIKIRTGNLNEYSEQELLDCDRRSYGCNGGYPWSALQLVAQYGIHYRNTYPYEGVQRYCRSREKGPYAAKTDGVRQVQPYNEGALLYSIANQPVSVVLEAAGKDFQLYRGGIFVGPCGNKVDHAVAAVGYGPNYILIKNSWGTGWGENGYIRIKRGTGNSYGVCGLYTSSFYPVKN
# Assay: Primary qHTS assay for inhibitors of the protease papain (AID 1645873);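 also: papain turnover of Z-FR-AMC read as the AMC fluorescence gain over 10 min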
# Conditions: papain Z-FR-AMC cleavage, AMC fluorescence; series mostly up to 49.8 µM
row,SMILES,Potency
1,CC1(C)NC(=O)N(c2ccc([N+](=O)[O-])c(C(F)(F)F)c2)C1=O,inactive
2,C[C@H](Cc1ccc(O)c(O)c1)[C@@H](C)Cc1ccc(O)c(O)c1,inactive
3,c1cnc2cc3c(cc2n1)C1CNCC3C1,inactive
4,NNc1nncc2ccccc12,inactive
5,Cc1cc(O)c2c(c1)C(=O)c1cc(O)cc(O)c1C2=O,inactive
6,CCN(CC)C(=S)SSC(=S)N(CC)CC,inactive

# Target: N-terminal Xaa-Pro-Lys N-methyltransferase 1 (Homo sapiens) (UniProt Q9BV86)
# Sequence (Q9BV86 whole entry, looked up): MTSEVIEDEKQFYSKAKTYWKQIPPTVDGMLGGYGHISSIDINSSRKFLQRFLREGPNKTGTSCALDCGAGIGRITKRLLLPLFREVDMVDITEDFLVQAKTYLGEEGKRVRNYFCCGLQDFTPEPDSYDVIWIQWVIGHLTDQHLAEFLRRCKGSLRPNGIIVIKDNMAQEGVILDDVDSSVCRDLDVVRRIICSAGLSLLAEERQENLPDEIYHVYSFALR
# Assay: Confirmatory qHTS for Inhibitors of N-terminal methyltransferase 1 (NTMT1): MTaseGlo Assay (AID 1645874); also: nearly all actives have a fitted effect of over 65% in size; also: potency is read from the fitted curve at half-maximal effect
# Conditions: NTMT1 enzyme, MTase-Glo SAH luminescence; series mostly up to 51.5 µM
# Summary of the method: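 Preincubation of NTMT1 (125 nM) plus SAM (100 uM) with test compounds lasted 15 min; methylation of 1 uM SPKRIA then proceeded 30 min in the dark at room temperature. Luciferase signal reported SAH produced.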
row,SMILES,Potency
1,Cc1cc(O)c2c(c1)C(=O)c1cc(O)cc(O)c1C2=O,30.8 µM (active)
2,O=C(O)c1cccc(-c2noc(-c3ccccc3F)n2)c1,inactive
3,S=c1nc[nH]c2nc[nH]c12,inactive
4,COc1cc(Nc2c(C#N)cnc3cc(OCCCN4CCN(C)CC4)c(OC)cc23)c(Cl)cc1Cl,15.8 µM (active)

# System: not listed separately
# Assay: Primary qHTS for inhibitors of nuclear receptor binding SET domain protein 2 (NSD2) in an isogenic RCH-ACV NSD2 p.E1099K mutant (9B) (AID 1645876); also: nearly all actives have a fitted effect of over 70% in size; also: potency is read from the fitted curve at half-maximal effect
# Conditions: RCH-ACV (leukaemia line) NSD2 E1099K (9B) viability, CellTiter-Glo, 72 h; series mostly up to 44.9 µM
row,SMILES,Potency
1,O=C(O)c1cc(=O)c2c(OCC(O)COc3cccc4oc(C(=O)O)cc(=O)c34)cccc2o1,inactive
2,O=C(O)c1cn(-c2ccc(F)cc2)c2cc(N3CCNCC3)c(F)cc2c1=O,inactive
3,CC1=C(C(=O)O)N2C(=O)[C@@H](NC(=O)[C@H](N)C3=CCC=CC3)[C@H]2SC1,inactive
4,Cc1ccc(C)c(OCCCC(C)(C)C(=O)O)c1,inactive
5,CCCOc1ccc2nc(NC(=O)OC)[nH]c2c1,411 nM (active) and 417 nM (active)
6,CC1(C)NC(=O)N(c2ccc([N+](=O)[O-])c(C(F)(F)F)c2)C1=O,inactive
7,C[C@H](Cc1ccc(O)c(O)c1)[C@@H](C)Cc1ccc(O)c(O)c1,13.2 µM (active) and 7.31 µM (active)
8,c1cnc2cc3c(cc2n1)C1CNCC3C1,inactive
9,COC(=O)C1=C(C)NC(C)=C(C(=O)OCCCN2CCC(c3ccccc3)(c3ccccc3)CC2)C1c1cccc([N+](=O)[O-])c1 (stereo not drawn),7.42 µM (active) and 7.5 µM (active)
10,CN(C)c1ccc(O)c2c1C[C@H]1C[C@H]3[C@H](N(C)C)C(=O)C(C(N)=O)=C(O)[C@@]3(O)C(=O)C1=C2O,inactive
11,NNc1nncc2ccccc12,inactive
12,Cc1cc(O)c2c(c1)C(=O)c1cc(O)cc(O)c1C2=O,inactive
13,COCCCOc1ccnc(CS(=O)c2nc3ccccc3[nH]2)c1C (stereo not drawn),inactive
14,CCN(CC)C(=S)SSC(=S)N(CC)CC,351 nM (active) and 2.66 µM (active) and 2.63 µM (active)
15,O=C(O)c1cccc(-c2noc(-c3ccccc3F)n2)c1,inactive
16,Cc1cc(=O)oc2cc(O)ccc12,inactive
17,O=c1cc(N2CCOCC2)oc2c(-c3ccccc3)cccc12,4.17 µM (active)
18,S=c1nc[nH]c2nc[nH]c12,944 nM (active) and 2.63 µM (active)
19,CN1C(C(=O)Nc2ccccn2)=C(O)c2sccc2S1(=O)=O,inactive
20,COc1cc(Nc2c(C#N)cnc3cc(OCCCN4CCN(C)CC4)c(OC)cc23)c(Cl)cc1Cl,596 nM (active) and 1.63 µM (active) and 1.32 µM (active)
